# How the values were obtained:
# Assay in all cases: DAPPL (digital affinity profiling via proximity ligation, sequencing); 10 mM Tris-HCl pH 7.5, 50 mM NaCl, 1 mM DTT, 4% glycerol, room temperature, 30 min; GST-TFs on glutathione beads, 16-mer random dsDNA library, 0.1% formaldehyde crosslink after washing; high values mean tight binding
# Settings in all cases: protein: recombinant; tags: N-terminal GST; dsDNA, one strand shown
# ELK1 = target: T1, ELK1 (Homo sapiens, UniProt P19419 1-428)
# T1 sequence: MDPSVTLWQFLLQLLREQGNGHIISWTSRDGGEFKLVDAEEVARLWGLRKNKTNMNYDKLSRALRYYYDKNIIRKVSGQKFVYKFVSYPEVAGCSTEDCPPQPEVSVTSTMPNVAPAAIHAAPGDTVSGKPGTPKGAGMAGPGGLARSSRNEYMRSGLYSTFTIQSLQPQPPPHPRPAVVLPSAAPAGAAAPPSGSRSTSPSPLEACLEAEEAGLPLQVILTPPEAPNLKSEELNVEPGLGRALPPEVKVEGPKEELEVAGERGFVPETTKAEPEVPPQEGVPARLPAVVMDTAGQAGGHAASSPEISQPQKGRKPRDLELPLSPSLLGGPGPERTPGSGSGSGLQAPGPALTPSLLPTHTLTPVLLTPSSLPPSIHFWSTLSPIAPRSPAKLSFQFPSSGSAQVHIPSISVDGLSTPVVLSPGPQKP
# How it was run: (§1)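 Binding signal is each hexamer's read frequency for a factor divided by its frequency in the tag-only sample. The factors were GST-fused human transcription factors from yeast, captured on glutathione beads, DNA-barcoded and pooled with that sample. Pools were incubated with 200 nmole of a random double-stranded 16-mer DNA library in Tris/NaCl/DTT/glycerol buffer at room temperature for 30 min, then washed, crosslinked with 0.1% formaldehyde, proximity-ligated with BsaI/T4 ligase (1 h, 37 °C), PCR-amplified and sequenced on an Illumina NextSeq500.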
# GABPA = target: T2, GABPA (Homo sapiens, UniProt Q06546 1-454)
# T2 sequence: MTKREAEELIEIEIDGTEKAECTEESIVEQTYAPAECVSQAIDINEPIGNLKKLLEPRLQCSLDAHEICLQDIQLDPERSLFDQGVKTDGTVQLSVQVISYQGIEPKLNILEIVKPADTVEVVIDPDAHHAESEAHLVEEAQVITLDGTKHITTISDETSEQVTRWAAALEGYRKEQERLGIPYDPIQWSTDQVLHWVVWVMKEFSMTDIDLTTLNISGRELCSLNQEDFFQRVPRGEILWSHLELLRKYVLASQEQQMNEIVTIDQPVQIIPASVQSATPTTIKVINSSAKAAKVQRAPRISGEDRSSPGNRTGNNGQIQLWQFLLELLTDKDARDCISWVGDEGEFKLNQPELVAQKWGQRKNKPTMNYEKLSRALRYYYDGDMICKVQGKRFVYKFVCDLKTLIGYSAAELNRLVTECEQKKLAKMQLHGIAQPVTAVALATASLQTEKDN
# How it was run: as §1
# ERG = target: T3, ERG (Homo sapiens, UniProt P11308 1-479)
# T3 sequence: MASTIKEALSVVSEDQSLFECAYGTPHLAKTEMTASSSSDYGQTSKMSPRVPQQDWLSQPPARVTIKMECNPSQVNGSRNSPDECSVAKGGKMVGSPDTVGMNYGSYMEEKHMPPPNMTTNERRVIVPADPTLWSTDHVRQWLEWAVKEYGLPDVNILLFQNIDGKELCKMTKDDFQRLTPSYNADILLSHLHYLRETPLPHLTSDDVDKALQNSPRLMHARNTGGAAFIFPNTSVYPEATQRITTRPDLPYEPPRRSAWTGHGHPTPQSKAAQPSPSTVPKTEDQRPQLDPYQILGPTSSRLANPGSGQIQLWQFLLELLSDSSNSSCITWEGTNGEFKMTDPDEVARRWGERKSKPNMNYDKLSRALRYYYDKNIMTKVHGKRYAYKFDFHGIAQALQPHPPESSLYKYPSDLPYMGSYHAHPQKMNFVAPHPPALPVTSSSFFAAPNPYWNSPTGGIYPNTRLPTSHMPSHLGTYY
# How it was run: as §1
# ELF1 = ELF1 (Homo sapiens, UniProt P32519 1-619)
# Sequence of ELF1 (P32519 whole entry): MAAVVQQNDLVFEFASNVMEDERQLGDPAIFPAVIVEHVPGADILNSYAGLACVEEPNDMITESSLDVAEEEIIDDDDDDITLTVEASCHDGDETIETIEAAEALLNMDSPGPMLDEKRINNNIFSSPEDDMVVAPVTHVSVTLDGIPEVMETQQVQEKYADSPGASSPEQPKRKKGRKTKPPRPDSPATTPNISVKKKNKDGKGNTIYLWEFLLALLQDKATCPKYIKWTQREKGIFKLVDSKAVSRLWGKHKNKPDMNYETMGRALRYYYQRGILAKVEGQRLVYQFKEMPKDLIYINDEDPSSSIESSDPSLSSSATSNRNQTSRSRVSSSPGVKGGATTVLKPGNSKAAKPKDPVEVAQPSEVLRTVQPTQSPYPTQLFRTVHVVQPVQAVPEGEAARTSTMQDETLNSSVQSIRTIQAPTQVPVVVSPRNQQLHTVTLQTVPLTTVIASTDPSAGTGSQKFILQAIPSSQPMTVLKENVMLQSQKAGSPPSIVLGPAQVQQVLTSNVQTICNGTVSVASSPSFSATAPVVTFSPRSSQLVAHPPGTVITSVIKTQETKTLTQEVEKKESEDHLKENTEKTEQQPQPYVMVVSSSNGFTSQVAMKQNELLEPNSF
# How it was run: as §1
# ETV5 = ETV5 (Homo sapiens, UniProt P41161 1-510)
# Sequence of ETV5 (P41161 whole entry): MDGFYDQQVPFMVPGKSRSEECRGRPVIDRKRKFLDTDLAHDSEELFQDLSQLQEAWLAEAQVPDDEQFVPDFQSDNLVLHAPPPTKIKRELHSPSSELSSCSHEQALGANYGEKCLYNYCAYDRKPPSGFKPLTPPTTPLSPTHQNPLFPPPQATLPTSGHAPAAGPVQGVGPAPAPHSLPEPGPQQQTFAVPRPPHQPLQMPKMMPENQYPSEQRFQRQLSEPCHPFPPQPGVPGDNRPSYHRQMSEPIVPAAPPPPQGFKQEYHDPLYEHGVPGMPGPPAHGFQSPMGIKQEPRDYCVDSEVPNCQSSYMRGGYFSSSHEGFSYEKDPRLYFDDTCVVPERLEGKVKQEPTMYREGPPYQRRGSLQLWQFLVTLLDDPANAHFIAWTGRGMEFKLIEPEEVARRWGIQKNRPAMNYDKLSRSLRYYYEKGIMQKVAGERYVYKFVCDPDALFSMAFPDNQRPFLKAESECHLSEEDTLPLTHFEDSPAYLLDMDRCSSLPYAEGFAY
# How it was run: as §1
# ELK4 = target: T4, ELK4 (Homo sapiens, UniProt P28324-2 1-405)
# T4 sequence: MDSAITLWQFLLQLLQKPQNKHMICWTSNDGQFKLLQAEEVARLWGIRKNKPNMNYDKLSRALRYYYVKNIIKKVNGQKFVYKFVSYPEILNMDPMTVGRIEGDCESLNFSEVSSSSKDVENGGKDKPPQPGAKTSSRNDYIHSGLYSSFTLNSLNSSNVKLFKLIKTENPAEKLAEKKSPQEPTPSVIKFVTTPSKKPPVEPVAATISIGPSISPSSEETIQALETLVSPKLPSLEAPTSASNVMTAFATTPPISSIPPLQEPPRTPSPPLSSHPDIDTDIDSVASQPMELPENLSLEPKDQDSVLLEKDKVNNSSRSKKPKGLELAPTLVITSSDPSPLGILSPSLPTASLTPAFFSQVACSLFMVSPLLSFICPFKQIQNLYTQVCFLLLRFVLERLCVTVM
# How it was run: as §1
# ETV2 = target: T5, ETV2 (Homo sapiens, UniProt O00321 1-342)
# T5 sequence: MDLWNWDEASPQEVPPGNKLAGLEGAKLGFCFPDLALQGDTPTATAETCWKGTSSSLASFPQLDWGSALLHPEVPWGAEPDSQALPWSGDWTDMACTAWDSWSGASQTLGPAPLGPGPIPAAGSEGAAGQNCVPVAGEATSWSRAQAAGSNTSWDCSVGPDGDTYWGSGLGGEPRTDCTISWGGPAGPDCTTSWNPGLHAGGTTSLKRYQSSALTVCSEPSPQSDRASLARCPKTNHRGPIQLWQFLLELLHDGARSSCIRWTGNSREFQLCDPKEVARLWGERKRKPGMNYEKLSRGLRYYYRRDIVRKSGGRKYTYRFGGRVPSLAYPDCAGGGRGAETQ
# How it was run: as §1
# ERF = target: T6, ERF (Homo sapiens, UniProt P50548 1-548)
# T6 sequence: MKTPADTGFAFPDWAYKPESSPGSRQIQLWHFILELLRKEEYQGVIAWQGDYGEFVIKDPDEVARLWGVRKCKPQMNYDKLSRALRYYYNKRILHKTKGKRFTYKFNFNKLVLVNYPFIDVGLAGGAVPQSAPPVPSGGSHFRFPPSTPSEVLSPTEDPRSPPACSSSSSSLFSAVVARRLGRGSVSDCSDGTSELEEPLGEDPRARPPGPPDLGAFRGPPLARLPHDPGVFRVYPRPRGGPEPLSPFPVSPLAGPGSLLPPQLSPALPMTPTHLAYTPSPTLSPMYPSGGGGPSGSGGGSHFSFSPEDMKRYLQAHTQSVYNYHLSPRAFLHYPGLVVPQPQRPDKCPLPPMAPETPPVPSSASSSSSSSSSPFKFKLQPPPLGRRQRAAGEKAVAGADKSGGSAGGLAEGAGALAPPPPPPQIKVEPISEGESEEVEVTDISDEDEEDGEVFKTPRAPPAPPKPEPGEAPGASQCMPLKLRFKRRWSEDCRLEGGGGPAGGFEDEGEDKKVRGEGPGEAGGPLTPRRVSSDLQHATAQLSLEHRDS
# How it was run: as §1
# ETV3L = target: T7, ETV3L (Homo sapiens, UniProt Q6ZN32 1-361)
# T7 sequence: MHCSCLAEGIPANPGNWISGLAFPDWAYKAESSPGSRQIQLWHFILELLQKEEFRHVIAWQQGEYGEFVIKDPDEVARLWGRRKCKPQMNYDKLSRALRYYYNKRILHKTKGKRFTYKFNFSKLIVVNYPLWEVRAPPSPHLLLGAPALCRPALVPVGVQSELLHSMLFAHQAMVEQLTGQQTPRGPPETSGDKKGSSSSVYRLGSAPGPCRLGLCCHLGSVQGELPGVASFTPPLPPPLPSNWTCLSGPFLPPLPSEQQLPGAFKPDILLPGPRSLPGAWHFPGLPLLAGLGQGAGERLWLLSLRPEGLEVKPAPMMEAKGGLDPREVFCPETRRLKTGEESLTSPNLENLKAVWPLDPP
# How it was run: as §1
# SPDEF = target: T8, SPDEF (Homo sapiens, UniProt O95238 1-335)
# T8 sequence: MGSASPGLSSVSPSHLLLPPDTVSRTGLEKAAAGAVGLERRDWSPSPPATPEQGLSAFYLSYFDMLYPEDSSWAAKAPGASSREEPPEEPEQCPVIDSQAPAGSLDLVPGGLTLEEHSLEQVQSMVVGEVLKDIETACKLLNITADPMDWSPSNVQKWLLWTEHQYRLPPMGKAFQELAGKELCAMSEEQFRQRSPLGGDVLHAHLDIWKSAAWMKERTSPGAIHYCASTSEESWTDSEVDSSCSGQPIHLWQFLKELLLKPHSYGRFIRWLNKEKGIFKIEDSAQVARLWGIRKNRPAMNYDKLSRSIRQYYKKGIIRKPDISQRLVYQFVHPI
# How it was run: as §1
# ETV7 = target: T9, ETV7 (Homo sapiens, UniProt Q9Y603 1-341)
# T9 sequence: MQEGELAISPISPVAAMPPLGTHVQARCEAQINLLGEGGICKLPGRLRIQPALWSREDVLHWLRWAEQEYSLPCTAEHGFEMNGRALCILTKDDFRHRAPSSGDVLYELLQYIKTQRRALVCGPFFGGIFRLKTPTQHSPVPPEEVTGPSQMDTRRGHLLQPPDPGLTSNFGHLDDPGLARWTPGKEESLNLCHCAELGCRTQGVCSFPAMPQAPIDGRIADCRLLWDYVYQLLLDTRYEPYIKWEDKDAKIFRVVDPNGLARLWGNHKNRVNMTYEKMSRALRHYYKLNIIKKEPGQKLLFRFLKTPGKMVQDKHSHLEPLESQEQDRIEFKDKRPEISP
# How it was run: as §1
# ETV3 = target: T10, ETV3 (Homo sapiens, UniProt P41162-2 1-143)
# T10 sequence: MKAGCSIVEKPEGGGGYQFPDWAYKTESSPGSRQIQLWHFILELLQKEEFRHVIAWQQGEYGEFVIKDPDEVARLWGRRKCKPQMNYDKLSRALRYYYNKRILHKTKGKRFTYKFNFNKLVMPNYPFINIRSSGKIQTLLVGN
# How it was run: as §1
# ETV6 = ETV6 (Homo sapiens, UniProt P41212 1-452)
# Sequence of ETV6 (P41212 whole entry): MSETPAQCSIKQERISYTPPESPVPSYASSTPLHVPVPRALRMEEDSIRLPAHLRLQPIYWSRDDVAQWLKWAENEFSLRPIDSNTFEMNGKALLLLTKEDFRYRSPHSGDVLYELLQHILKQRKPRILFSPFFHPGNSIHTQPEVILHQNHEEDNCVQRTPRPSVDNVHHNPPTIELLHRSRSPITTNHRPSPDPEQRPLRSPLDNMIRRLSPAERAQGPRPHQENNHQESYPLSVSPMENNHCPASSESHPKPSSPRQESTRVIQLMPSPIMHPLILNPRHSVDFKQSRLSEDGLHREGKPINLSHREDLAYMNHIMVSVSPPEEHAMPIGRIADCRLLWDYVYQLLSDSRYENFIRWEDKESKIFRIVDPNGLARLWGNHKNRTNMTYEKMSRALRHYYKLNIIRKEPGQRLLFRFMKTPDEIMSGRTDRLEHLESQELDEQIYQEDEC
# How it was run: as §1
sequence,measurement,setting,value
CGTTGT,binding signal,ELK1,"1.09 fold enrichment (6-mer frequency, TF over GST control)"
same,binding signal,GABPA,"1 fold enrichment (6-mer frequency, TF over GST control)"
same,binding signal,ERG,"1.02 fold enrichment (6-mer frequency, TF over GST control)"
same,binding signal,ELF1,"1.04 fold enrichment (6-mer frequency, TF over GST control)"
same,binding signal,ETV5,"1.01 fold enrichment (6-mer frequency, TF over GST control)"
same,binding signal,ELK4,"1.14 fold enrichment (6-mer frequency, TF over GST control)"
same,binding signal,ETV2,"1.13 fold enrichment (6-mer frequency, TF over GST control)"
same,binding signal,ERF,"1.03 fold enrichment (6-mer frequency, TF over GST control)"
same,binding signal,ETV3L,"1.18 fold enrichment (6-mer frequency, TF over GST control)"
same,binding signal,SPDEF,"1.05 fold enrichment (6-mer frequency, TF over GST control)"
same,binding signal,ETV7,"1.1 fold enrichment (6-mer frequency, TF over GST control)"
same,binding signal,ETV3,"1.07 fold enrichment (6-mer frequency, TF over GST control)"
same,binding signal,ETV6,"1 fold enrichment (6-mer frequency, TF over GST control)"

# From publication PMC7862700, “An all-to-all approach to the identification of sequence-specific readers for epigenetic DNA modifications on cytosine”
